Assay [1] is described as follows: qHTS for Inhibitors of the Aldehyde Dehydrogenase Family (ALDH1A2, ALDH1A3, ALDH2, ALDH3A1) (AID 2061307). Further: nearly all actives have a fitted effect of over 50% in size. On Potency: test system not described further here; potency means the concentration at half of the fitted maximal effect. On activity change, negative = inhibition: on the % scale 0 is the no-effect control and ±100 the full control effect. A general note: Quantitative high-throughput screening tests each substance at several concentrations.
Assay [2] deals with Retinaldehyde dehydrogenase 3 (Homo sapiens) (UniProt P47895). Description: qHTS for Inhibitors of the Aldehyde Dehydrogenase Family (ALDH1A3) Confirmatory screens (AID 2061311). Further: nearly all actives have a fitted effect of over 60% in size. Further: potency means the concentration at half of the fitted maximal effect. On activity change, negative = inhibition: on the % scale 0 is the no-effect control and ±100 the full control effect.
Assay [3] has as its target Retinal dehydrogenase 2 (Homo sapiens) (UniProt O94788). Description: qHTS for Inhibitors of the Aldehyde Dehydrogenase Family (ALDH1A2) Confirmation screens (AID 2061314). Further: nearly all actives have a fitted effect of over 65% in size. Further: potency means the concentration at half of the fitted maximal effect.
For assay [4], the target named is Retinaldehyde dehydrogenase 3 (Homo sapiens) (UniProt P47895). Description: qHTS for Inhibitors of the Aldehyde Dehydrogenase Family (ALDH1A3) Primary screen (AID 2061315).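 Further: plate controls were DMSO vehicle for no effect and reference inhibitor for full effect.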
Assay [5] has as its target Aldehyde dehydrogenase 1A1 (Homo sapiens) (UniProt P00352). Description: qHTS for Inhibitors of the Aldehyde Dehydrogenase Family (ALDH1A1) Confirmatory screens (AID 2061316). Further: nearly all actives have a fitted effect of over 65% in size. Further: potency means the concentration at half of the fitted maximal effect. On activity change, negative = inhibition: on the % scale 0 is the no-effect control and ±100 the full control effect.

Inconclusive results are not listed. A number with no mark means an inactive call. Calls of active or inactive are those of the source. The call rests on the fitted dose curve; in most records, active means well fitted inhibition curve with a large enough effect; inconclusive means small, poorly fitted or top-dose-only effect; inactive means no such curve, though single readings can be large or run the other way.

On to `O=C1Cc2cc(S(=O)(=O)N3CCN(c4ccc(F)cc4)CC3)ccc2N1`, for which the Potency result in assay [1], in assay [2], in assay [3] and in assay [4] was “inactive” throughout.
In the case of `O=C1Nc2ccc(Cl)cc2/C1=C\c1cc(Cl)c(O)c(Cl)c1`, the Potency in assay [1] was 10.1 µM (active); in assay [3], 12.7 µM (active). Moreover, the Potency entry in assay [2] and in assay [4] was “inactive” each time.
As for `NC(=O)C1CCN(c2nc(-c3ccc4ccccc4c3)cs2)CC1`, the Potency in assay [1] is 5.65 µM (active). For the same compound, the Potency entry in assay [2], in assay [3] and in assay [4] was “inactive” in each case.
On to `O=C(C1CCN(Cc2ccccc2-c2ccccc2F)CC1)N1CCN(Cc2ccccc2)CC1`, for which the Potency result in assay [1], in assay [2] and in assay [3] was “inactive” each time.
As for `Cc1ccc(CCN2C(=O)c3ccc(C(=O)O)cc3C2=O)cc1`, the Potency result in assay [1], in assay [2], in assay [3] and in assay [4] was “inactive” throughout.
Take `Cc1nc(C(C)Nc2ncnc3ccc(-c4ccc5c(c4)OCO5)cc23)cs1` (stereo not drawn): the Potency result in assay [1], in assay [2], in assay [3] and in assay [4] was “inactive” throughout.
Take `Cc1cc(C)nc(NC(=S)N2CCN(c3ccc4cn(C)nc4c3)CC2)c1`: the Potency entry in assay [1] and in assay [4] was “inactive” in each case. Further, the Potency in assay [2] was 15.9 µM (active); in assay [3], 12.7 µM (active); in assay [5], 7.12 µM (active).
For `COc1ccc(C2=NN(CC(=O)NCCc3ccc(OC)c(OC)c3)C(=O)CC2)cc1`, the Potency result in assay [1], in assay [2] and in assay [3] was “inactive” in each case.
As for `CC(=O)N1CCN(c2ccc(NCc3ccc4c(c3)OCO4)cc2)CC1`, the Potency in assay [1] is 8.96 µM (active); in assay [2], 11.3 µM (active); in assay [3] it was 8.96 µM (active).
Take `COc1ccc2c(c1)c(C(=O)CN(C)C)c(C)n2C`: the Potency result in assay [1], in assay [2], in assay [3] and in assay [5] was “inactive” in each case.
For the compound `COc1ccc(C2Nc3ccccc3C(=O)N2Cc2ccco2)cc1COc1ccc(N)cc1` (stereo not drawn), the values for the Potency in assay [1], in assay [3] and in assay [5] were 1.79 µM (active), 4.49 µM (active) and 1.79 µM (active), respectively. In addition, the activity change, negative = inhibition in assay [2] is -17.5% [at 0.022 µM]. Also, the Potency result in assay [4] was “inactive”.
For the compound `COc1ccc(C2=Nn3c(nnc3-c3ccccc3OC)SC2)cc1OC1CCCC1`, the results for the Potency in assay [1], in assay [2] and in assay [3] were 15.8 µM (active), 22.4 µM (active) and 6.34 µM (active), respectively. Also, the Potency entry in assay [4] is “inactive”.
As to `CC(=O)c1c(C)n(-c2ccc(C)cc2)c2ccc(OC(=O)COc3ccccc3)cc12`, the Potency entry in assay [1], in assay [2], in assay [3] and in assay [5] was “inactive” throughout.
Regarding `CC(=O)c1c(C)n(-c2cccc(C)c2)c2ccc(OC(=O)COc3ccccc3)cc12`, the Potency entry in assay [1], in assay [2], in assay [3] and in assay [5] was “inactive” each time.
`Cc1cc(C)cc(-c2ccc(C=O)cc2)c1`: the Potency entry in assay [1], in assay [2], in assay [3] and in assay [5] was “inactive” each time.
On to `Cc1cc(NC(=O)Nc2nnc(-c3ccncc3)s2)ccc1Br`, for which the values for the Potency in assay [1] and in assay [5] were 11.3 µM (active) and 12.7 µM (active), respectively. In addition, the Potency result in assay [2] and in assay [4] was “inactive” in each case.
In the case of `N#Cc1ccc(-c2ccc(CNc3ccc(N4CCOCC4)cc3)cn2)cc1`, the Potency in assay [1] is 6.34 µM (active); in assay [2], 12.7 µM (active); in assay [5], 4.49 µM (active). For the same compound, the Potency result in assay [3] is “inactive”.
Consider `CCn1cnc2c(Nc3ccc(CC(=O)N=C(N)N)cc3)nc(C#N)nc21`, for which the Potency result in assay [1], in assay [2], in assay [4] and in assay [5] was “inactive” each time.
On to `CC(=O)Nc1cccc(OCc2cccc(C3Nc4ccccc4C(=O)N3Cc3ccco3)c2)c1` (stereo not drawn), for which the results for the Potency in assay [1], in assay [2] and in assay [5] were 7.94 µM (active), 10 µM (active) and 7.12 µM (active), respectively. The Potency result in assay [4] is “inactive”.
`Cc1ccc(-c2cccc(C=O)c2)c(C)c1`: the Potency result in assay [1], in assay [2], in assay [3] and in assay [5] was “inactive” throughout.
Consider `CCOC(=O)c1c(C)n(-c2ccccc2)c2ccc(OC(=O)c3ccccc3)cc12`, for which the Potency entry in assay [1], in assay [2], in assay [3] and in assay [5] was “inactive” throughout.
Turning to `CC(=O)N1CCN(c2ccc(NCc3ccco3)cc2)CC1`, the Potency is 4 µM (active) in assay [1], 10.1 µM (active) in assay [2], 14.2 µM (active) in assay [3] and 7.98 µM (active) in assay [5].
For `Cc1ccc(C(=O)NCC(c2ccc3c(c2)OCO3)N2CCN(c3ccc(F)cc3)CC2)cc1` (stereo not drawn) the same measures were “inactive”, “inactive”, “inactive” and “inactive”.
For `COc1cccc(-c2cccc(C(=O)N3CCN(C(=O)c4ccc(C)cc4)CC3)c2)c1` the same measures were “inactive”, “inactive”, “inactive” and 8.14 µM (active).
For `COc1ccc(-n2c(C)c(C(C)=O)c3cc(OC(=O)COc4ccccc4)ccc32)cc1` the same measures were “inactive”, “inactive”, “inactive” and “inactive”.
For the compound `COc1ccc(Cl)cc1C(=O)NCc1nnc2cc(-c3nc(C)no3)ccn12`, the Potency result in assay [1], in assay [2], in assay [3] and in assay [5] was “inactive” throughout.
In the case of `Cc1cccc(-c2ccccc2C=O)c1`, the Potency result in assay [1], in assay [2], in assay [3] and in assay [5] was “inactive” in each case.
Regarding `Cc1cc(C)cc(-c2ccccc2C=O)c1`, the Potency result in assay [1], in assay [2], in assay [3] and in assay [5] was “inactive” each time.
As to `Cc1cccc(C(=O)NCc2nnc3cc(-c4nc(C)no4)ccn23)c1`, the Potency entry in assay [1], in assay [2], in assay [3] and in assay [5] was “inactive” in each case.
In the case of `Cc1cc(NS(=O)(=O)c2ccc(Nc3nc(-c4ccc(C)c(C)c4)cs3)cc2)no1`, in assay [1], the Potency was 0.896 µM (active). In addition, the Potency result in assay [2] and in assay [4] was “inactive” in each case.

These data come from PubChem BioAssay (NCATS).
